Measured values as given in ChEMBL document CHEMBL3988442, “University of Dundee, Small-Polar-MMV Screening Library” (2021).
For some of these results: Entries with a potency or affinity are not part of this list.

Key:
Set-up in all cases: scale not given: direction of the effect not stated beside the values
[1] = biological target: Protein translocase subunit SecA (Escherichia coli (strain K12)) (UniProt P10408); assay: Assay to Identify E. coli SecA ATPase Inhibitors; type: functional; settings: 30 µM
[2] = biological target: T1, Ubiquitin-activating enzyme e1, putative (Leishmania donovani (strain BPK282A1)) (UniProt E9BSI1); assay: Leishmania donovani Ubiquitin Activating Enzyme (LdE1); type: functional; settings: 30 µM
T1 sequence (whole entry): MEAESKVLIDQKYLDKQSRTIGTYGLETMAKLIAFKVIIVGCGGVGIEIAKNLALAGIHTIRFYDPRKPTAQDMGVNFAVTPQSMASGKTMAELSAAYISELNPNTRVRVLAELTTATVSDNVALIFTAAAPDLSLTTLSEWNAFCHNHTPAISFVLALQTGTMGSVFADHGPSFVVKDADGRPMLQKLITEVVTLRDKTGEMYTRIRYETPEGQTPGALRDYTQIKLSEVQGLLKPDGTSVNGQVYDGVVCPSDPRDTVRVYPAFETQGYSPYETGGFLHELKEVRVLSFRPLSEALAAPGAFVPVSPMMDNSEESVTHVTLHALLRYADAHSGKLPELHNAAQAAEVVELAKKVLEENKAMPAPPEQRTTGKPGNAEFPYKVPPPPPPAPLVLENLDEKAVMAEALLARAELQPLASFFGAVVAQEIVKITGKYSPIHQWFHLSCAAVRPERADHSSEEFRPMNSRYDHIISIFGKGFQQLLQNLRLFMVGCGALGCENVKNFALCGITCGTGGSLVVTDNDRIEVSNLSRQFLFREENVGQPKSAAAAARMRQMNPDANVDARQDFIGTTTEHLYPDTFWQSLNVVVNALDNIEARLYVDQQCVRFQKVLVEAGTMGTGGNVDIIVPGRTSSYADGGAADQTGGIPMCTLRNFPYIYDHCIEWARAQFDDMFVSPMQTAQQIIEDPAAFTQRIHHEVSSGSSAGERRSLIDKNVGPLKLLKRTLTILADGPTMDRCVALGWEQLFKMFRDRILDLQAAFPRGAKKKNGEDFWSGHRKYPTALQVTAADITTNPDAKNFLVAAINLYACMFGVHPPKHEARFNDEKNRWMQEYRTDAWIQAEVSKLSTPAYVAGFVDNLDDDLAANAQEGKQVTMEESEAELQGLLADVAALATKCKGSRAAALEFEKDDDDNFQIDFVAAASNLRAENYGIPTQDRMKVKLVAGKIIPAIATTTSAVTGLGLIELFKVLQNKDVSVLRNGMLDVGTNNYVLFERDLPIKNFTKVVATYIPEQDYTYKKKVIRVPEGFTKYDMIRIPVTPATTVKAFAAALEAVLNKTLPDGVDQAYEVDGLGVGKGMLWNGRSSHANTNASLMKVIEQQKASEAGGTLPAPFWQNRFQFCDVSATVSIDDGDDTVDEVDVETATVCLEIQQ

[3] = biological target: AMP-activated protein kinase, AMPK (Homo sapiens) (UniProt P54646+O43741+P54619+Q9UGJ0+Q9Y478+Q13131+Q9UGI9); assay: AMP-dependent Kinase enzyme assay. An in vitro enzyme assay that detects ADP turnover that is directly proportional to AMPK activity. This uses naive AMPK that is activated during the assay with MK-8722; type: functional; settings: 30 µM
[4] = biological target: Sialic acid-binding Ig-like lectin 9 (Homo sapiens) (UniProt Q9Y336); assay: Hs-Siglec9 ALPHAscreen SOP 20170721; settings: 10 µM
Trypanosoma cruzi = assay: Trypanosoma cruzi phosphomannomutase and mannose-1-phosphate guanylyltransferase assay; type: functional; settings: 10 µM
[5] = biological target: T2, Arginase-2, mitochondrial (Homo sapiens) (UniProt P78540); assay: in vitro enzyme assay to detect the production of urea directly proportional to the activity of Arginase II; type: functional; settings: 33.3 µM; further: in the data most compounds retested in dose-response had high values
T2 sequence (whole entry): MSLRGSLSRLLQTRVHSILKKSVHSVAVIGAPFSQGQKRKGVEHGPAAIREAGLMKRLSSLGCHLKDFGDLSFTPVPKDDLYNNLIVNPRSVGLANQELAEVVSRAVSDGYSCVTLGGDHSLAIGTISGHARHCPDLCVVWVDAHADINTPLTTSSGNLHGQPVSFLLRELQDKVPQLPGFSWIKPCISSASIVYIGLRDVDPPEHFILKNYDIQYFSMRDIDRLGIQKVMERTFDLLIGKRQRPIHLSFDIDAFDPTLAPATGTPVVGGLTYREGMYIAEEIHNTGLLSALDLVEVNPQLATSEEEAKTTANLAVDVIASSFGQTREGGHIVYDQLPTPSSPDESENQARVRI

[6] = biological target: T3, Proteasome subunit beta (Trypanosoma cruzi) (UniProt O96673); assay: Trypanosoma cruzi proteasome chymotrypsin-like activity (TcProtChymo) assay.; further: in the data most compounds retested in dose-response had high values; type: functional; settings: 9.37 µM
T3 sequence (whole entry): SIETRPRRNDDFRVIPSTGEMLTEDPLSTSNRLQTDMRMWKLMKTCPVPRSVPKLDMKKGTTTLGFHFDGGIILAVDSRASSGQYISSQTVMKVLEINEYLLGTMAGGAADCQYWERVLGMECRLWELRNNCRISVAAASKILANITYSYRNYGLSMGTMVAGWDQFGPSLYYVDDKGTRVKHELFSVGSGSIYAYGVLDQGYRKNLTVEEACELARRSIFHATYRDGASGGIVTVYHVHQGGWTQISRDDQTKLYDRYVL

Homo sapiens = organism: Homo sapiens; assay: To identify inhibition of the IFN signalling (Jak-Stat) pathway via expression of an eGFP reporter gene under the control of an IFN-stimulated response element (ISRE) containing MxA promoter.; type: functional; settings: 30 µM
[7] = biological target: T4, Tyrosyl-tRNA synthetase, putative (Trypanosoma cruzi (strain CL Brener)) (UniProt Q4DSP6); assay: Trypanosoma cruzi tyrosyl tRNA synthetase (TcYRS) _High Tyrosine SOP; type: functional; settings: 30 µM; further: in the data most compounds retested in dose-response had high values
T4 sequence (whole entry): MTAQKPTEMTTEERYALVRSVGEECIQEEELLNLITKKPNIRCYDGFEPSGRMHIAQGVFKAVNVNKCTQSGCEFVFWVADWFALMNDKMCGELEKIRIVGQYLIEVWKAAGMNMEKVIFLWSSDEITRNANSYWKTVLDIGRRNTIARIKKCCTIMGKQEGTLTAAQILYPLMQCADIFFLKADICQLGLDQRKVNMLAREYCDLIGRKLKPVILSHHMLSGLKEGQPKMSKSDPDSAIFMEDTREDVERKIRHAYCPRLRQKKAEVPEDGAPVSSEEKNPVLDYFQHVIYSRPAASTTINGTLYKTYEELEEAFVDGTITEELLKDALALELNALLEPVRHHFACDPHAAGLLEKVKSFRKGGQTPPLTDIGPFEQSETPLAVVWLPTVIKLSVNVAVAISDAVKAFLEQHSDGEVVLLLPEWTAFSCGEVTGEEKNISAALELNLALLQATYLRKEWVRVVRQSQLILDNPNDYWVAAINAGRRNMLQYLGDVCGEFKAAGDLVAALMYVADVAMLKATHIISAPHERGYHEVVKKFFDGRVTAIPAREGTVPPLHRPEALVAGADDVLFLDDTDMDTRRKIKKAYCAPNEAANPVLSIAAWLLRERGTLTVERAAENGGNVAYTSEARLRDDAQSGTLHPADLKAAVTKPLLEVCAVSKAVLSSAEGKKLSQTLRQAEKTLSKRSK

[8] = biological target: T4, Tyrosyl-tRNA synthetase, putative (Trypanosoma cruzi (strain CL Brener)); assay: Trypanosoma cruzi tyrosyl tRNA synthetase (TcYRS) SOP; type: functional; settings: 30 µM
[9] = biological target: Chromo domain-containing protein 1 (Saccharomyces cerevisiae (strain ATCC 204508 / S288c) (Baker's yeast)) (UniProt P32657); assay: ScCHD-1 Enzyme Inhibition Assay; type: functional; settings: 30 µM; further: in the data most compounds retested in dose-response had high values
Sequence of Chromo domain-containing protein 1 (Saccharomyces cerevisiae (strain ATCC 204508 / S288c) (Baker's yeast)) (P32657 whole entry, the tested form may be a part): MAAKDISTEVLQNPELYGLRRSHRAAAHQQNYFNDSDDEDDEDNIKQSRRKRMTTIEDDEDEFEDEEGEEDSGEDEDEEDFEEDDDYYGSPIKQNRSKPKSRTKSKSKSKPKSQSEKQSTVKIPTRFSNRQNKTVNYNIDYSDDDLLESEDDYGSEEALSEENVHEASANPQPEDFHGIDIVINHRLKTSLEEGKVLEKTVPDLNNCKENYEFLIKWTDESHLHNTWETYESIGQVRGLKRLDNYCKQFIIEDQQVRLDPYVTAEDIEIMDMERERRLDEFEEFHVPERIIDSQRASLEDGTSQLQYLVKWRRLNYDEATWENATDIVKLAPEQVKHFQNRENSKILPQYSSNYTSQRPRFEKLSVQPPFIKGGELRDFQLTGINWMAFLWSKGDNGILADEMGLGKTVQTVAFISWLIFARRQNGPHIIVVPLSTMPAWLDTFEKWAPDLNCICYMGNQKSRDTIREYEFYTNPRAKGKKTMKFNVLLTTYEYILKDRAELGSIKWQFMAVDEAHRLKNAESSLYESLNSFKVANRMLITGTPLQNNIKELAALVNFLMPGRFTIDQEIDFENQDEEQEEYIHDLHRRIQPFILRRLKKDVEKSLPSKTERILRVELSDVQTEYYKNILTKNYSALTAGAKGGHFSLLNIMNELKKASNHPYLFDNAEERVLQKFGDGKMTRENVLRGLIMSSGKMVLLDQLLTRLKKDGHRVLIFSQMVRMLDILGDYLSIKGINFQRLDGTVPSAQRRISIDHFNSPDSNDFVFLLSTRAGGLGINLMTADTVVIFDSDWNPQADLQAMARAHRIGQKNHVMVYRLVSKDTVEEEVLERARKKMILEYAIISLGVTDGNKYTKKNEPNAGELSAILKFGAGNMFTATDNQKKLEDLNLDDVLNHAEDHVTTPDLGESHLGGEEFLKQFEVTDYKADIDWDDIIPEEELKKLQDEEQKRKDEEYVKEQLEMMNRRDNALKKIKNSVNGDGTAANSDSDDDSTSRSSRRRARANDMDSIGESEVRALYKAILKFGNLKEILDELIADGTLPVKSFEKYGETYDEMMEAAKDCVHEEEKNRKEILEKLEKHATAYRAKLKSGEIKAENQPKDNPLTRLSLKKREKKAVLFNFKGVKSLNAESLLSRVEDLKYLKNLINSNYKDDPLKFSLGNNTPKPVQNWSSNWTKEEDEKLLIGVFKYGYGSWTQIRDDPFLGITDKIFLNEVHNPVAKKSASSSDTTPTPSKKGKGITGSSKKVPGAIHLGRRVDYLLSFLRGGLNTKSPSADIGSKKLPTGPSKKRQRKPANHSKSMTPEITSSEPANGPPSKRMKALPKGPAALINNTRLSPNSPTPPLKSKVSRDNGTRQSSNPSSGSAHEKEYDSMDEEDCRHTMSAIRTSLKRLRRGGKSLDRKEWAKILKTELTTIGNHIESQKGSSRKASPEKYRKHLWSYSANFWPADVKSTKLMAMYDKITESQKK

Sequence of Sialic acid-binding Ig-like lectin 9 (Homo sapiens) (Q9Y336 whole entry): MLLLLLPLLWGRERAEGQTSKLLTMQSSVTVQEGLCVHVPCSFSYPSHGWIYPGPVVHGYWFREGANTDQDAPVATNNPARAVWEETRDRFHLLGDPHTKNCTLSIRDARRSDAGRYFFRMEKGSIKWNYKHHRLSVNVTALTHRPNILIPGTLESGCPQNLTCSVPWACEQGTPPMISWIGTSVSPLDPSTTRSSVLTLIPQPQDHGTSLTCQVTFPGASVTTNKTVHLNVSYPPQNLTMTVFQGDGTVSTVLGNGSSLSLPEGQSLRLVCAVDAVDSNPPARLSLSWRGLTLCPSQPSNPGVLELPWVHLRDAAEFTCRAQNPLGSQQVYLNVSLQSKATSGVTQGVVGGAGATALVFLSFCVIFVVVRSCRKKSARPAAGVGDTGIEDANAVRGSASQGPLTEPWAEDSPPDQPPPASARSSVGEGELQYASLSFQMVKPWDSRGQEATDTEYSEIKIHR
Sequence of Protein translocase subunit SecA (Escherichia coli (strain K12)) (P10408 whole entry): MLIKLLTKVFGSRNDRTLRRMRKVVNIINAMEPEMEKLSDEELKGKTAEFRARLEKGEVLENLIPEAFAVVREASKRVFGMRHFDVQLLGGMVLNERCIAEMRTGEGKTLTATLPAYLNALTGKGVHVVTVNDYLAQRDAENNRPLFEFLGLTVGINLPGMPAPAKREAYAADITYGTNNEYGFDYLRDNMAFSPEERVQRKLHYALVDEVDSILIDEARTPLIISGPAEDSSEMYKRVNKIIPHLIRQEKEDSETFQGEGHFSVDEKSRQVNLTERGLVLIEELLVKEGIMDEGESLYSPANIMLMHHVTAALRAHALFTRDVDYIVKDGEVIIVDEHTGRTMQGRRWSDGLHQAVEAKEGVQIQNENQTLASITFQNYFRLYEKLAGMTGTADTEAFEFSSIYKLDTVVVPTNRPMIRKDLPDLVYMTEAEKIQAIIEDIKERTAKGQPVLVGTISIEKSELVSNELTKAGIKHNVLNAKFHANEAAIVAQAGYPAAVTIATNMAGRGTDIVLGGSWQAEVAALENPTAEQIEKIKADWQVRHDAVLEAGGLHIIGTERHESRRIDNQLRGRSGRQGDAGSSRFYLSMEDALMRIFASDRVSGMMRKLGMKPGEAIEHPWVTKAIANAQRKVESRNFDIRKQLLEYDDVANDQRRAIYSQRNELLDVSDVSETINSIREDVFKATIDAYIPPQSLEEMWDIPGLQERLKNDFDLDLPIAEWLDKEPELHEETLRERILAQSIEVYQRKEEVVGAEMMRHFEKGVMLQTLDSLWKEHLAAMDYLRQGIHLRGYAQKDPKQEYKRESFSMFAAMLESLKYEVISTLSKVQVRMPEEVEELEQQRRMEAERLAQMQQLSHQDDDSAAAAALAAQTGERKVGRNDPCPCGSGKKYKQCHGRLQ

Compound | Percent Effect [1] [%] | Percent Effect [2] [%] | Percent Effect [3] [%] | Percent Effect [4] [%] | Percent Effect (Trypanosoma cruzi) [%] | Percent Effect [5] [%] | Percent Effect [6] [%] | Percent Effect (Homo sapiens) [%] | Percent Effect [7] [%] | Percent Effect [8] [%] | Percent Effect [9] [%]
CC(=O)N(Cc1ncc(C(C)C)o1)C1CCN(Cc2ncc[nH]2)C1 (stereo unspecified) | -1 | 10.8 | -3.5 | -1.85 | 3.99 | -3.14 | 5.21 | 6.45 | 13.9 | 25.6 | -5.05
CCCNC(=O)Nc1cccc2c1CCN(S(C)(=O)=O)C2 | -9.62 | 18.4 | -0.671 | 6.12 | 4.38 | -35.5 | 6.81 | -3.94 | 3.19 | 18.2 | -1.24
CCN(CC)CC(=O)NCCc1csc(N2CCCC2)n1 | -3.47 | -2.67 | -4.85 | -0.334 | -2.24 | -1.04 | 5.41 | 5.85 | -0.546 | -1.24 | 6.78
Cc1cc(C)n(CC2CCCN2C(=O)c2cc[nH]n2)n1 (stereo unspecified) | -7.68 | 16.5 | -4.09 | -3.12 | 0.923 | 0.215 | 8.58 | -2.4 | 7.29 | 17.7 | -34.4
CC(=O)N(C)c1nc(CN2CCOC(Cn3cccn3)C2)cs1 (stereo unspecified) | 1.46 | 8.11 | -1.27 | 15.7 | 3.09 | 17.1 | 15.9 | 10.3 | 4.76 | 12.2 | -5.18
Cc1nc(C2CCCN(C(=O)c3cc(Cl)c[nH]3)C2)no1 (stereo unspecified) | -5.67 | 12.7 | -0.617 | 10.9 | 3.87 | -6.46 | 1.88 | -5.6 | 5.42 | 13.9 | -7.78
COc1cc(C2CC(=O)Oc3cc(C)[nH]c(=O)c32)ccc1OC(F)F (stereo unspecified) | -2.55 | 17.3 | -1.47 | -4.76 | -5.3 | -6.16 | 19 | 7.6 | 3.17 | 12.8 | -13
N#Cc1ccc(OCCNc2cccc(C(=O)N3CCOCC3)c2)cc1 | -3.6 | 15.6 | -1.62 | 14.6 | 6.98 | -8.28 | 17.1 | 16.8 | 2.15 | 13.6 | 0.249
N#Cc1cc(NC(=O)c2ccccc2)ccc1N1CCC(O)CC1 | -0.198 | 10.8 | -7.93 | 6.67 | 2.51 | 9.05 | 10 | -5.21 | 1.59 | 9.76 | -2.82
COc1cc(C)nc(N2CCN(C(=O)c3ccc[nH]3)CC2)n1 | -5.18 | 10.8 | -2.76 | 14.9 | 3.68 | -5.21 | 4.14 | 17.1 | 1.48 | 6.17 | -10.1
Cc1noc(C2CCN(C(=O)c3c(C)noc3C)CC2)n1 | -3.97 | 10.8 | -5.85 | 7.55 | 1.47 | 0.248 | 11.9 | -25.3 | 6.45 | 13.6 | -4.31
